# Reference: PubChem BioAssay (NCATS)
# Records with an inconclusive call do not appear. Values without a mark were called inactive. Calls follow the shape of the dose curve; as a rule, active = well fitted inhibition curve with a large enough effect; inconclusive = small, poorly fitted or top-dose-only effect; inactive = no such curve, though single readings can be large or run the other way. Square brackets hold non-standard residues; d marks the D form. Peptide text beside a SMILES is read from it. 2Abz = Nc1ccccc1C(=O)O
# Biological target: Retinaldehyde dehydrogenase 3 (Homo sapiens) (UniProt P47895)
# Assay: qHTS for Inhibitors of the Aldehyde Dehydrogenase Family (ALDH1A3) Primary screen (AID 2061315);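 also: plate controls were DMSO vehicle for no effect and reference inhibitor for full effect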
# Details: ALDH inhibition qHTS; series mostly up to 56 µM; activity change, negative = inhibition: at the top concentration
row,SMILES,"activity change, negative = inhibition"
1,OC[C@@]1(O)CO[C@H](OC[C@H]2O[C@@H](OC(CCCCc3ccc(O)cc3)CCc3ccc(O)cc3)[C@H](O[C@H]3OC[C@](O)(CO)[C@H]3O)[C@@H](O)[C@@H]2O)[C@@H]1O (stereo partly specified),-6.8% [at 16.9 µM]
2,C[C@H](O)[C@H](O)/C=C/c1cccc(O)c1CO,-13.8%
3,C[C@@H]1O[C@@H](OC[C@H]2O[C@@H](OC(CCCCc3ccc(O)cc3)CCc3ccc(O)cc3)[C@H](O)[C@@H](O)[C@@H]2O)[C@H](O)[C@H](O)[C@H]1O (stereo partly specified),-5.67% [at 16.9 µM]
4,CC1(C)CC2C(O)C3=C(CC(C)(O)C2C1)C(=O)OC3O (stereo unspecified),5.94%
5,COc1cc(C)c(C(=O)Oc2cc(C)c(C(=O)Oc3cc(C)c(C(=O)NC(C)C(=O)O)c(O)c3)c(O[C@@H]3O[C@H](CO)[C@@H](O)[C@H](O)[C@H]3OC(C)=O)c2)c(OC)c1 (stereo partly specified),-8.42% [at 16.9 µM]
6,CCC(C)C1NC(=O)C2CCCN2C(=O)C(C(C)C)NC(=O)c2ccccc2NC(=O)C(Cc2ccc(O)cc2)NC(=O)C(C)NC(=O)C(C(C)O)NC1=O (stereo unspecified) (cyclo([2Abz]VPITAY); configuration not given here),-11.8% [at 16.9 µM]
7,COCCN(C)Cc1ccc2nc3sc(C(=O)N(C)C4CCCCC4)cn3c2c1,-14.1%
8,COC(=O)C1=COC(OC2OC(CO)C(O)C(O)C2O)C2C1CC(OC(=O)C(O)CC(=O)O)C2C (stereo unspecified),-0.599% [at 28 µM]
9,C=C1CC[C@@H]2[C@@](C)(CO[C@@H]3O[C@H](CO)C(O)[C@H](O)C3O)[C@H](O)CC[C@@]2(C)[C@@H]1CC/C(C)=C/CO (stereo partly specified),18.1% [at 16.9 µM]
10,CC1=C(C)C(=O)OC(C(C)C2CCC3C4CC=C5CC(OC6OC(COC7OC(CO)C(O)C(O)C7O)C(O)C(O)C6O)CC(O)C5(C)C4CCC23C)C1 (stereo unspecified),-0.418% [at 16.9 µM]
11,C=C1CC[C@@H]2C(C)(C)CCC[C@@]2(C)[C@@H]1CC/C(=C/C(=O)OC)COC(C)=O,-2.36%
12,C=C1CCC2C(C)(C)CC(O)CC2(C)C1CCC(C)CC(=O)O (stereo unspecified),3.05%
13,C[C@]12C=CC(=O)C=C1CC[C@@H]1[C@@H]2[C@@H](O)C[C@@]2(C)[C@H]1CC[C@]2(O)C(=O)COC(=O)CCC(=O)O,-5.91%
14,CO[C@H]1O[C@@H]2O[C@@]3(C)CCC4[C@H](C)CCC([C@H]1C)[C@]42OO3 (stereo partly specified),0.304%
15,C=C1C(=O)OC2/C=C(\C)CC3C=C(CC/C=C(\C)CCC12)C(=O)O3 (stereo unspecified),0.765%
16,Cc1onc(-c2c(F)cccc2Cl)c1C(=O)N[C@@H]1C(=O)N2[C@@H]1SC(C)(C)[C@@H]2C(=O)O,-4.3%
17,C[C@H](NC(=O)CCc1nc2ccccc2c(=O)[nH]1)c1ccccc1,-13.8%
18,C=C1CCC2C(C)(C)CCC[C@]2(C)[C@H]1C/C=C(\CO)C(=O)C(=O)O (stereo partly specified),2.34%
19,CNc1nc(Cc2ccccc2)nc2c1CCNC[C@@H]2C,-12.9%
20,C[C@H]1CC[C@@]2(OC1)O[C@H]1CC3C4CC=C5C[C@H](O)C[C@@H](O[C@@H]6O[C@@H](C)[C@H](O)[C@@H](O)[C@H]6O[C@@H]6O[C@@H](C)[C@H](O)[C@@H](O)[C@H]6O)[C@]5(C)C4CC[C@]3(C)[C@H]1[C@@H]2C (stereo partly specified),12.5% [at 16.9 µM]
21,COc1cc(O)c2c(c1)C1(OC2=O)C(C)=CC(=O)C1O (stereo unspecified),-20.9%
22,C[C@@H]1O[C@@H](O[C@H]2[C@H](O)[C@@H](O[C@@H]3O[C@H](CO)[C@H](O)[C@H](O)[C@H]3O)[C@H](O[C@H]3CC[C@@]4(C)C(CC[C@]5(C)C4CC=C4[C@@H]6CC(C)(C)CC[C@]6(C(=O)O[C@@H]6O[C@H](CO)[C@@H](O)[C@H](O)[C@H]6O)CC[C@]45C)C3(C)C)O[C@@H]2C(=O)O)[C@H](O)[C@H](O)[C@H]1O (stereo partly specified),4.15% [at 16.9 µM]
23,COc1cc(NS(=O)(=O)c2ccc(N)cc2)nc(C)n1,-0.165%
24,C=C(C)C1Cc2c(ccc3c2OCC(c2ccc(O)cc2O)C3)O1 (stereo unspecified),-0.986%
25,C[C@@H]1C(=O)O[C@H](C)[C@H]1C[C@@H](O)[C@](C)(O)[C@H]1CC[C@@]2(O)C3=CC(=O)[C@@H]4C[C@@H](O)[C@@H](O)C[C@]4(C)C3CC[C@]12C (stereo partly specified),7.94% [at 28 µM]
26,CC(=O)OCC1OC(OC2COC(OC3COC(OC4C(OC5C(CO)OC(OC6CCC7(C)C(CCC8(C)C7CC=C7C9CC(C)(C)CCC9(C(=O)OC9OC(CO)C(O)C(O)C9OC9OCC(OC%10OCC(O)(CO)C%10O)C(O)C9O)C(O)CC78C)C6(C)C)C(O)C5O)OCC(O)C4O)C(O)C3O)C(O)C2O)C(OC(=O)/C=C/c2ccccc2)C(O)C1OC(C)=O (stereo unspecified),-8.22% [at 11.2 µM]
